Sampled rows, rich in hits. Any-hit rate of the full collection: about 2.3%.
Fam108B inh: Fam108B inhibition, counter-screen for RBBP9 inhibitors; recombinant Fam108B, FP-Rh probe fluorescence polarization; 300,000 tested, 0.33% active; inhibition, % at 9.51 µM;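 active = inhibition above the screen mean inhibition plus 3 SD, computed separately per campaign, cut at about 18% in these data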;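 note: inhibitors lower polarization as less probe binds the enzyme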
pPAFAH FP inh: pPAFAH (human) enzyme inhibition. Q13093. recombinant pPAFAH, FP-rhodamine probe fluorescence polarization. inhibition, % at 3.39 µM. 330,000 tested, 1.5% active. AID 463082;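 active = inhibition above the mean inhibition across the screen plus 3 SD, cut at about 25% in these data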;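 note: inhibitors block binding of the rhodamine activity-based probe so polarization drops; 0% = enzyme with DMSO and 100% = wells lacking pPAFAH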
PAD4 inh: PAD4 (human) enzyme inhibition | Q9UM07 | recombinant PAD4, RCA probe fluorescence polarization | inhibition, % at 6.36 µM | 330,000 tested, 0.41% active | AID 485272;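 active = percent inhibition above a cutoff equal to the mean of all tested compounds plus 3 SD, cut at about 15% in these data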;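 note: 0% = PAD4 with RCA probe and DMSO and 100% = probe without PAD4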
GSTO1 counter: GSTO1 inhibition, counter-screen for RBBP9 inhibitors. inhibition, % at 5.96 µM. 300,000 tested, 1.1% active. AID 1974. recombinant GSTO1, activity-based probe fluorescence polarization. P78417;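 active = inhibition above the campaign mean inhibition plus 3 SD, cut at about 35% in these data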;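 note: 0% = GSTO1-1 with DMSO and 100% = wells lacking GSTO1-1 enzyme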
Target sequence (P78417 whole entry, looked up): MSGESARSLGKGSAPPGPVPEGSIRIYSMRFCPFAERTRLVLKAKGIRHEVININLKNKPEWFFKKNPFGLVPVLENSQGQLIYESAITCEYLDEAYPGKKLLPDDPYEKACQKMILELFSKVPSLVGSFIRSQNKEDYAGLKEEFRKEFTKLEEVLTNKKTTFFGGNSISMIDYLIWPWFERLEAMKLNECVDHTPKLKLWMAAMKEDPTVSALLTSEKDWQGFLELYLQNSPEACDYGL
PME-1 primary: PME-1 (human) inhibition; Q9Y570; recombinant PME-1, FP-Rh probe fluorescence polarization; inhibition, % at 5.9 µM; 320,000 tested, 0.53% active;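 active = inhibition above the campaign mean of all compounds plus 3 SD, cut at about 26% in these data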;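 note: competitive labeling of PME-1 active site by serine hydrolase directed probe; 0% = PME-1 with DMSO and 100% = wells lacking PME-1 enzyme; inhibitors block probe labeling so polarization falls and inhibition rises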
Target sequence (Q9Y570 whole entry, looked up): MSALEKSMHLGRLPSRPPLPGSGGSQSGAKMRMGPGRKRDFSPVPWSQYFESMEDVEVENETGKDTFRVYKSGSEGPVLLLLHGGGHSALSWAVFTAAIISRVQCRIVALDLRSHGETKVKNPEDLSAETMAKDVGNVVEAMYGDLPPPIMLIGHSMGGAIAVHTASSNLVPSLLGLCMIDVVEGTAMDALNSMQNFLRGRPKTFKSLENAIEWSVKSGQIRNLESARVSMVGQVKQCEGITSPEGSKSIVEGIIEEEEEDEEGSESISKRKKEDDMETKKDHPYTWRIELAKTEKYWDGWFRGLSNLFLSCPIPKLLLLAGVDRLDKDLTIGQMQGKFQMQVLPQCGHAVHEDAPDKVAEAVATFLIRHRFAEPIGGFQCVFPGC
pPAFAH confirm: pPAFAH (human) inhibition, confirmed; shares compounds with pPAFAH FP inh; recombinant pPAFAH, FP-Rh probe fluorescence polarization; inhibition, % at 3.39 µM; 2,300 tested, 72% active;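 active = mean inhibition of the triplicate above the hit cutoff set for the earlier primary screen, cut at about 25% in these data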;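 note: 0% = enzyme with DMSO and 100% = wells lacking pPAFAH enzyme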
An asterisk follows results filed as active.

`CN(CC(=O)Nc1ccc(F)cc1)CC(=O)N1CCCC1` gave pPAFAH FP inh -1, PAD4 inh -1 and PME-1 primary 9.
For CCCCCCOc1ccc(C(=O)O)cc1 the results were Fam108B inh 4, pPAFAH FP inh 3, PAD4 inh 0, GSTO1 counter 2 and PME-1 primary 2.
Screening C[C@H]1CN([C@@H](C)CO)C(=O)Cc2cc(NS(=O)(=O)c3ccc(Cl)cc3)ccc2O[C@@H]1CN(C)C(=O)Nc1cccc2ccccc12 returned pPAFAH FP inh 49*, PAD4 inh 0 and pPAFAH confirm 54*.
`Nc1cccc2c(=O)c3ccccc3[nH]c12` gave Fam108B inh 10, pPAFAH FP inh 41*, PAD4 inh -1, GSTO1 counter 29, PME-1 primary 7 and pPAFAH confirm 10.
Screening Cc1cccc(/C=C/C(=O)c2cc(Br)ccc(=O)c2O)c1 returned Fam108B inh 5, pPAFAH FP inh 50*, PAD4 inh 1, GSTO1 counter 35*, PME-1 primary 4 and pPAFAH confirm 22.
For CCOC(=O)c1sc(N/N=C/c2cc(Br)c(O)c(OC)c2)nc1C the results were Fam108B inh 17, pPAFAH FP inh 35*, PAD4 inh 0, GSTO1 counter 9, PME-1 primary 28* and pPAFAH confirm 26*.
For CN(C)c1ccc(N=Nc2ccc(S(N)(=O)=O)cc2)cc1 the results were Fam108B inh 0, pPAFAH FP inh 10, PAD4 inh 1, GSTO1 counter -4 and PME-1 primary 3.
Screening COc1cccc(CNC(=O)CCC2CCCN(Cc3cc(Cl)ccc3O)C2)c1 (stereo unspecified) returned Fam108B inh 1, pPAFAH FP inh 92*, PAD4 inh -5, GSTO1 counter 8, PME-1 primary -2 and pPAFAH confirm 68*.
Cc1ccc2c(c1)N(C(=O)CCC(=O)NCCCN1CCN(C)CC1)CC(C)O2 (stereo unspecified) was read as Fam108B inh 1, pPAFAH FP inh 4, PAD4 inh 2, GSTO1 counter 1 and PME-1 primary -7.
Cc1ccc(/C=C2\C(=N)N3N=C(CC(=O)N4CCOCC4)SC3=NC2=O)o1 was read as Fam108B inh -2, pPAFAH FP inh 11, PAD4 inh 0, GSTO1 counter -2 and PME-1 primary -1.
`O=C(O)CCc1ccc(-c2cccs2)n1CCC(=O)O` gave Fam108B inh -1, pPAFAH FP inh 10, PAD4 inh -3, GSTO1 counter -1 and PME-1 primary -1.
O=C(O)CSCC(=O)N(Cc1ccccc1)c1nc(-c2ccccc2)c(-c2ccccc2)s1 was read as Fam108B inh -15, pPAFAH FP inh 54*, PAD4 inh -11, GSTO1 counter -10, PME-1 primary -11 and pPAFAH confirm 54*.
Screening O=C(OCC(=O)N1CCN(C(=O)c2ccco2)CC1)c1cc(S(=O)(=O)Nc2ccc(Cl)cc2)ccc1O returned Fam108B inh 6, pPAFAH FP inh 62*, PAD4 inh 3, GSTO1 counter 17, PME-1 primary 6 and pPAFAH confirm 68*.
Screening COc1ccc(C(=O)CC(=O)C(=O)Nc2ccc([N+](=O)[O-])cc2C)cc1 returned Fam108B inh 3, pPAFAH FP inh 48*, PAD4 inh 1, GSTO1 counter -2, PME-1 primary 3 and pPAFAH confirm 8.
O=C(COc1cccc(NC(=O)c2cccc([N+](=O)[O-])c2)c1)c1ccc(F)cc1 was read as Fam108B inh 14, pPAFAH FP inh 8, PAD4 inh 1, GSTO1 counter -21 and PME-1 primary 10.
Screening CCOC(=O)C1=C(C)NC(SCc2cc(=O)[nH][nH]2)=C(C#N)C1c1cccs1 (stereo unspecified) returned Fam108B inh 2, pPAFAH FP inh 47*, PAD4 inh 2, GSTO1 counter 5, PME-1 primary 8 and pPAFAH confirm 13.
COc1ccc(CC(=O)OCC(=O)Nc2ccc3c(c2)OCO3)cc1OC was read as Fam108B inh 1, pPAFAH FP inh 9, PAD4 inh -7, GSTO1 counter -2 and PME-1 primary -2.
For Fc1ccc2[nH]c3c(NCc4ccccc4)ncnc3c2c1 the results were Fam108B inh 17, pPAFAH FP inh 4, PAD4 inh -1, GSTO1 counter -2 and PME-1 primary 24.
For COC(=O)[C@@H](c1ccccc1)N(C)S(=O)(=O)c1cccc(S(=O)(=O)N(C)[C@@H](C(=O)OC)c2ccccc2)c1 the results were Fam108B inh -5, pPAFAH FP inh 4, PAD4 inh -1, GSTO1 counter 2 and PME-1 primary 5.
For CCCCNC(=O)/C=C1\Sc2ccccc2NC1=O the results were Fam108B inh 2, pPAFAH FP inh 3, PAD4 inh 2, GSTO1 counter -2 and PME-1 primary 3.
Screening CC(=O)N1c2ccc(S(=O)(=O)N3CCCCC3)cc2CC1C(=O)NCc1ccccc1C (stereo unspecified) returned Fam108B inh 0, pPAFAH FP inh -1, PAD4 inh -1, GSTO1 counter 9 and PME-1 primary -11.
Cc1cc(C)cc(OCC(=O)Nc2ccc(N3CCCC3)cc2)c1 was read as Fam108B inh 3, pPAFAH FP inh 36*, PAD4 inh 2, GSTO1 counter 7, PME-1 primary 4 and pPAFAH confirm 30*.
Screening CCN(CC)S(=O)(=O)c1ccc(Cl)c(NC(=O)COC(=O)/C=C/c2ccc(O)c(OC)c2)c1 returned Fam108B inh 1, pPAFAH FP inh 37*, PAD4 inh 1, GSTO1 counter 1, PME-1 primary 20 and pPAFAH confirm 13.
C=CCc1cccc(/C=N/NC(=O)CNc2ccccc2OC)c1O was read as Fam108B inh 6, pPAFAH FP inh 13, PAD4 inh 1, GSTO1 counter 3 and PME-1 primary 8.
`COc1cc(S(=O)(=O)NCC(c2ccco2)N2CCCCC2)ccc1NC(C)=O` (stereo unspecified) gave pPAFAH FP inh 0, PAD4 inh -4 and PME-1 primary -1.
Cc1cc(Cl)ccc1NC(=O)CCC(=O)N/N=C/c1cc([N+](=O)[O-])ccc1O was read as Fam108B inh -1, pPAFAH FP inh 2, PAD4 inh -2, GSTO1 counter -3 and PME-1 primary 4.
Screening Cc1ccc(SCc2cc(=O)c3c(=O)n(-c4ccccc4)[nH]c3[nH]2)cc1 returned Fam108B inh 5, pPAFAH FP inh 46*, PAD4 inh 2, GSTO1 counter -101, PME-1 primary 3 and pPAFAH confirm 21.
For Oc1c(Cl)cc(Cl)cc1C=Nc1ccc(N2CCOCC2)cc1 the results were Fam108B inh 2, pPAFAH FP inh 13, PAD4 inh -5, GSTO1 counter 18 and PME-1 primary -6.
`Nc1ccc(-n2nncc2-c2ccc(Cl)cc2)cc1` gave Fam108B inh 5, pPAFAH FP inh 6, PAD4 inh -7, GSTO1 counter 5 and PME-1 primary 5.
`CC(=O)Nc1nc(C)c(-c2csc(Nc3cccc(C(C)=O)c3)n2)s1` gave Fam108B inh 13, pPAFAH FP inh 38*, PAD4 inh -3, GSTO1 counter 8, PME-1 primary 17 and pPAFAH confirm 37*.
Screening Oc1ccc(N=Nc2cccc(C(F)(F)F)c2)cc1C=Nc1ccc(N2CCOCC2)cc1 returned Fam108B inh 10, pPAFAH FP inh 11, PAD4 inh -11, GSTO1 counter 8 and PME-1 primary 4.

Source: PubChem (The Scripps Research Institute Molecular Screening Center)
